# The list is not random: actives were taken first. Their share in the collection is about 3.3%.
# Sm TGR block: inhibitors of Schistosoma mansoni thioredoxin glutathione reductase | Q962Y6 | purified TGR, DTNB reduction, TNB absorbance 405 nm | Potency, µM (doses to about 114 µM), for the others: at the highest dose activity change, negative = inhibition, usual class: inhibitors | hit rate 3% among 360,000; also: nearly all actives have a fitted effect of over 60% in size
#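 TGR 20 nM + NADPH 100 uM (dispensed conc.), cpd preinc 15 min RT; start with NADPH (500 uM addition) then DTNB (15 mM addition). Kinetic TNB absorbance, 405 nm filter. Four-parameter Hill fit across titration.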
# AmpC inh detg: blocks E. coli AmpC beta-lactamase in detergent assay. hit rate 0.041% among 370,000. Potency, µM (titrated, usually from 114 µM), for inactives: top-dose activity change, negative = inhibition, hits mostly inhibitors. AmpC hydrolysis of nitrocefin, absorbance 480 nm, 0.01% Triton;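 also: 0% = no-compound wells and -100% = no-enzyme wells; nearly all actives have a fitted effect of over 25% in size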
# Target sequence (P00811 whole entry, looked up): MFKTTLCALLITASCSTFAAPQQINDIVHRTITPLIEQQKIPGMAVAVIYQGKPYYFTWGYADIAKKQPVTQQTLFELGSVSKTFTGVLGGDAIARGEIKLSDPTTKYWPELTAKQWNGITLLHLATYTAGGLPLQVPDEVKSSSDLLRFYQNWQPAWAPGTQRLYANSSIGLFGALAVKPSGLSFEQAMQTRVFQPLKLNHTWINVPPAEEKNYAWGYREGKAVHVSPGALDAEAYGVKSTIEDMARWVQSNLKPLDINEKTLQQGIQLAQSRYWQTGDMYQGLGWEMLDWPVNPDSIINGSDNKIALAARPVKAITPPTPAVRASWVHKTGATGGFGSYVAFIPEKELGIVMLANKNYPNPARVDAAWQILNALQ
#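 AmpC (5.3 nM in the dispensed reagent) in 20 mM phosphate pH 7.0 with 0.01% (detergent screen) or 0.0001% Triton X-100 was preincubated with compounds for 15 min at room temperature. Nitrocefin was then added from an 800 uM solution, and hydrolysis was followed at 480 nm.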
# AmpC no deterg: inhibitors of E. coli AmpC beta-lactamase without detergent; AmpC nitrocefin hydrolysis, absorbance 480 nm, 0.0001% Triton; Potency, µM (top dose mostly 57.1 µM), for inactives: at the highest dose activity change, negative = inhibition, usual class: inhibitors; hit rate 0.52% among 330,000; P00811;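 also: plate controls were no compound for no effect and no enzyme for full effect; nearly all actives have a fitted effect of over 20% in size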
#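 20 mM phosphate pH 7.0 + 0.01% (detergent screen) or 0.0001% Triton X-100; 5.3 nM AmpC reagent; cpd preinc 15 min RT; nitrocefin (800 uM stock) to start; A480 q20 s × 4 min; Activity was normalised to no-enzyme and no-compound control wells.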
# * marks the source's active call; other numbers are inactive results; ? = inconclusive; nt = no result given. Calls follow the shape of the dose curve; as a rule, active = well fitted curve in the direction sought with a large enough effect; inconclusive = small, poorly fitted or top-dose-only effect, or another doubt; inactive = no such curve, though single readings can be large; an effect the other way counts as inactive or inconclusive. Unless noted, % is scaled to controls: 0 for no effect and ±100 for the full control effect; potency is read from the fitted curve at half-maximal effect.
SMILES,Sm TGR block,AmpC inh detg,AmpC no deterg
Cc1cccc(NC(=O)CSc2ccc(-c3sc(-c4ccccc4)nc3C)nn2)c1C,-3%,-10%,nt
Cc1cc(C(=O)NCCC2=CCCCC2)c(C)o1,22µM*,?,-29%
Cc1ccccc1N1C(=O)CC(Nc2ccc3c(c2)OCO3)C1=O (configuration not stated),?,7%,-11%
CC(C)C1OC2(C)OC(=N)C1(C#N)C(C#N)(C#N)C2c1ccccc1 (configuration not stated),?,-13%,-55%
CCOC(=O)C(=CNNc1cccc(Cl)c1)C(=O)OCC,8.9µM*,9%,-2%
Cc1nc2cc(NC(=O)N3CCN(c4ccccn4)CC3)ccc2o1,5%,-1%,nt
Cc1ccc(S(=O)(=O)c2nc(S(C)(=O)=O)sc2N2CCCCCC2)cc1,1%,-3%,18%
Cn1cccc1C(=O)NC(=O)COC(=O)c1ccc(S(C)(=O)=O)c([N+](=O)[O-])c1,nt,nt,13%
CCCCCC(=O)NC(NC(=S)N1CCOCC1)C(Cl)(Cl)Cl (configuration not stated),-1%,1%,-3%
O=C(O)c1ccc2c(c1)C1C=CCC1C(c1cc3c(cc1Br)OCO3)N2 (configuration not stated),-10%,6%,-52%
Cc1cccc(Cn2c(=O)n(CCc3ccccc3)c(=O)c3c(C)c(C)sc32)c1,1%,25%,nt
COC(=O)c1ccccc1NC(=O)/C=C/C(=O)O,-14%,?,-14%
Cc1nn(-c2ccc(F)cc2)c(Cl)c1/C=N/NC(=O)c1ccc(O)cc1,-3%,-2%,-58%
O=C1CCCC2=C1C(c1ccc(O)cc1)c1c(ccc3ccccc13)N2 (configuration not stated),25µM*,-13%,-35%
O=C1c2ccccc2C(=O)N1OS(=O)(=O)c1ccccc1,1.3µM*,45µM*,-22%
COc1ccc(OC)c(N(CC(=O)NCc2ccccc2)S(=O)(=O)c2ccc(OC)c(OC)c2)c1,25µM*,2%,-10%
CC(=O)c1ccc(NC(=O)Cn2c(-n3nc(C)cc3C)nc(C)c(C)c2=O)cc1,8%,0%,nt
O=C(N/N=C/c1sc(=O)n(Cc2ccc(Br)cc2)c1Cl)c1ccco1,45µM*,-4%,-46%
CCOc1ccc(C(c2nnnn2C(C)(C)C)N2CCN(C(=O)c3ccco3)CC2)cc1 (configuration not stated),-13%,-9%,104%
O=C(CC1N=C2c3ccccc3N=C(SCc3ccccc3Cl)N2C1=O)NC1CCCCC1 (configuration not stated),4%,4%,nt
NS(=O)(=O)c1ccc2c(c1)C1C=CCC1C(C1CC=CCC1)N2 (configuration not stated),?,?,-47%
COc1ccc2oc(-c3cccc(NC(=O)c4cc([N+](=O)[O-])ccc4N4CCOCC4)c3)nc2c1,3%,-3%,nt
Cn1c(-c2nonc2N)nc2ccccc21,9%,1%,-6%
C=C(C)CNC(=S)Nc1cccc(S(=O)(=O)NC2=NCCC2)c1,56µM*,-2%,139%
COc1ccc(-c2nsc(NC(=O)c3ccccc3Br)n2)cc1,1%,21%,nt
SMILES,Sm TGR block,AmpC inh detg,AmpC no deterg
COc1cc(/C=N\NC(=O)c2ccc(-c3ccccc3)cc2)cc(OC)c1OC(C)=O,?,4%,53%
CC(NC(=O)c1cccc(NC(=O)c2nsc3ccccc23)c1)c1ccccc1 (configuration not stated),-10%,-3%,nt
Cc1ccc(/C=C/C(=O)NCc2ccc(S(N)(=O)=O)cc2)o1,nt,0%,-44%
Cc1ccccc1NC(=O)c1c(C)oc2ccc(O)c(CN(C)Cc3ccccc3)c12,-7%,-7%,nt
CCN1CCN(C(=O)CS(=O)Cc2nc(-c3ccc(OC)cc3)oc2C)CC1 (configuration not stated),?,-4%,11%
CCOc1ccc2nc(-c3ccccc3)nc(SCC(=O)OC)c2c1,1%,-17%,-6%
COC(=O)c1c(C)[nH]c(/C=N/Nc2ccccc2)c1C,?,-4%,-8%
CCC(Sc1nc(=O)cc(N)n1CCc1ccccc1)C(=O)Nc1cc(C)on1 (configuration not stated),4%,?,2.8µM*
CCOc1ccc(NC(=O)CCN2CCCCC2)cc1,5%,-13%,-7%
Cc1cccc(N2CCN(C(=O)C(Cc3ccccc3)NC(N)=O)CC2)c1C (configuration not stated),-10%,-3%,96%
CCN(c1ccccc1)c1ccc2cc(S(=O)(=O)N3CCCC3)ccc2n1,7%,5%,nt
O=C(CSC1=Nc2ccccc2N=C(c2ccc(F)cc2)C1)Nc1cc(F)ccc1F,-2%,17%,nt
O=C(CN1CCCCCC1)Nc1ccc(Cl)cn1,40µM*,-5%,-12%
CCCCNC(=O)c1ccc(NS(=O)(=O)c2ccc3[nH]c(=O)[nH]c3c2)cc1,-4%,5%,-40%
COc1ccc(NC(=O)c2cc3c(=O)n(Cc4cccs4)ccc3nc2C)c(OC)c1,11%,19%,nt
CN1C(=O)Cc2cc(S(=O)(=O)CCC(=O)N3CCN(c4ccccc4F)CC3)ccc21,-21%,1%,nt
CC(=O)c1ccc(NC(=O)CSc2ccsc2[N+](=O)[O-])cc1,-22%,-19%,4.5µM*
Oc1ccc(C[C@H]2NCCc3cc(O)c(O)cc32)cc1O,18µM*,0%,-22%
COc1cc(/C=C/[N+](=O)[O-])ccc1OC(=O)c1cccnc1,1.8µM*,-12%,-24%
COc1ccc(OC)c(CNc2ncnc3onc(C)c23)c1,-7%,-1%,nt
NS(=O)(=O)c1ccc(NC(=S)NC(=O)/C=C/c2ccco2)cc1,40µM*,-9%,-38%
Cc1cccc(CCNC(=O)c2ccc(CSCc3cccc(Cl)c3)o2)c1,3%,-6%,nt
CCC(=O)N1CCN(c2ccc(NC(=O)c3ccc([N+](=O)[O-])o3)cc2)CC1,28µM*,2%,-11%
CC1Cc2nc(SCC(=O)N3CCCC3)n(C)c(=O)c2S1 (configuration not stated),0%,?,-2%
CCOC(=O)/C=C/C(=O)Nc1ccc(S(=O)(=O)N(C)c2ccccc2)cc1,40µM*,5%,-42%
CCOc1ccc(C(=O)N2CC(=O)Nc3ccc(C)cc3C2c2ccc(F)cc2)cc1OCC (configuration not stated),1%,?,nt
C=CCOc1ccc(C2c3c(oc4ccccc4c3=O)C(=O)N2CCCN2CCOCC2)cc1 (configuration not stated),?,?,109%
CCC1Oc2ccc(C)cc2N(CC(=O)N(Cc2ccncc2)Cc2ccco2)C1=O (configuration not stated),22µM*,-2%,96%
Cc1cc2c(ccc3[nH]onc32)n1,32µM*,?,-14%
O=C(NCc1ccc(F)cc1)c1ccc(CS(=O)(=O)Cc2ccccc2F)o1,40µM*,?,-9%
